Test [1] can be described thus: Nuclear factor erythroid 2-related factor 2/antioxidant responsive element (Nrf2/ARE) small molecule agonists: qHTS cell viability counter screen in human keratinocytes (AID 1919968; active = well fitted curve in the direction sought with a large enough effect in the repeat runs; an effect the other way counts as inactive or inconclusive; also: nearly all actives have a fitted effect of over 55% in size). The procedure, abridged: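 Parallel cytotoxicity read: KeratinoSens HaCaT cells, compound treatment 23 h, viability by CellTiter-Fluor fluorescence 1 h post-reagent.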
(In general: Quantitative high-throughput screening tests each substance at several concentrations.)

Test [2] is described as follows: Nuclear factor erythroid 2-related factor 2/antioxidant responsive element (Nrf2/ARE) small molecule agonists: luciferase reporter gene qHTS assay in human keratinocytes (AID 1919969; also: nearly all actives have a fitted effect of over 35% in size). (In general: Reporter assays use an easily measured gene product as a stand-in for the process of interest.)
Test [3] deals with Gonadotropin-releasing hormone receptor (Homo sapiens) (UniProt P30968). Briefly: Human gonadotropin-releasing hormone receptor (GnRHR) small molecule agonists, calcium flux assay in GnRHR-HEK293 cells (AID 1920063). Also: nearly all actives have a fitted effect of over 35% in size. In outline: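 Calcium flux, agonist mode, human GnRHR stably integrated in HEK293; dye 1 h at 37 C before compound; Ex/Em=480/540 kinetic read, 3 min; 15 concentrations, triplicate.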

The target of test [4] is KiSS-1 receptor (Homo sapiens) (UniProt Q969F8). The test is described as follows: Human kisspeptin (KISS1R) small molecule agonists, calcium flux assay in KISS1R-HEK293 cells (AID 1920064; active = well fitted curve in the direction sought with a large enough effect in the repeat runs; an effect the other way counts as inactive or inconclusive). The procedure, abridged: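 Triplicate 15-concentration series were applied to dye-loaded human KISS1R HEK293 cells, and agonist-evoked calcium fluorescence was captured for 3 min.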

A short description of test [5]: G protein-coupled receptor (GPCR) small molecule agonists, calcium flux assay: HEK293 wild type cell line counter screen (AID 1920065). The procedure, abridged:
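Non-specific calcium responders were flagged by adding DMSO-dissolved compounds to dye-loaded cells and reading 480/540 nm fluorescence each second for 3 min; ATP served as positive control.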

Test [6] in a line: p53 small molecule agonists, cell-based qHTS assay with human liver microsomes (AID 1963577). The procedure, abridged: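 In this qHTS, p53 response-element beta-lactamase cells receive test compound together with a microsome/NADPH activating system (0.5 mg/mL final each) and are incubated 16 h at 37 C before LiveBLAzer fluorescence detection.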
Test [7] can be described thus: p53 small molecule agonists, cell-based qHTS assay with rat liver microsomes (AID 1963578). In outline: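 Agonist mode in p53RE-bla reporter cells, with compounds co-incubated 16 h at 37 C alongside 0.5 mg/mL rat liver microsomes and 0.5 mg/mL NADPH (final), followed by a 2 h LiveBLAzer detection step.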
Test [8] is described as follows: p53 small molecule agonists, cell-based qHTS assay with human liver microsomes: qHTS cell viability counter screen (AID 1963579). Also: nearly all actives have a fitted effect of over 45% in size. In outline:
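Metabolically activated exposure: compounds, human liver microsomes and NADPH (0.5 mg/mL final apiece) were added to p53RE-bla cells seeded 5 h earlier, left 16 h at 37 C, and then assessed for viability by CellTiter-Glo luminescence.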

Test [9] can be described thus: p53 small molecule agonists, cell-based qHTS assay with rat liver microsomes: qHTS cell viability counter screen (AID 1963580). Also: nearly all actives have a fitted effect of over 45% in size. The procedure, abridged: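 Rat liver microsome (0.5 mg/mL final) and NADPH (0.5 mg/mL final) co-incubation with compounds for 16 h at 37 C on HCT-116 p53RE-bla cells; cytotoxicity taken from intracellular ATP luminescence.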
The nature of test [10]: p53 small molecule agonists, cell-based qHTS assay: qHTS cell viability counter screen (AID 1963581). Also: nearly all actives have a fitted effect of over 45% in size. The procedure, abridged: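 Multiplexed with the reporter read, a CellTiter-Glo step (30 min, room temperature) gauges ATP-based viability of HCT-116 p53RE-bla cells after 16 h compound incubation at 37 C.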
The nature of test [11]: p53 small molecule agonists, cell-based qHTS assay (AID 1963582; active = well fitted activation curve with a large enough effect in the signal ratio in the repeat runs, not every such curve was filed as active; the % refers to the signal ratio). In outline:
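Beta-lactamase reporter cells (p53RE-bla) treated with compounds for 16 h at 37 C; FRET substrate, 2 h, room temperature; fluorescence intensity.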

Test [12] concerns the target 5-hydroxytryptamine receptor 2A (Homo sapiens) (UniProt P28223). Briefly: 5-hydroxytryptamine receptor 2A (HTR2A) small molecule antagonists, cell-based qHTS assay (AID 1963586). Also: nearly all actives have a fitted effect of over 45% in size. In outline: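 CHO cells stably expressing human HTR2A were plated for 18 h at 37 C, then loaded with calcium dye for 1 h. Compounds were preincubated 5 min at room temperature before DOI (4 nM solution) was added. Kinetic fluorescence was read for 3 min.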

Test [13] has the same target. The test is described as follows: 5-hydroxytryptamine receptor 2A (HTR2A) small molecule agonists, cell-based qHTS assay (AID 1963587). Also: nearly all actives have a fitted effect of over 30% in size. Also: potency is read from the fitted curve at half-maximal effect. In outline: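 Kinetic calcium-flux fluorescence (2 min, 1 sec intervals) after compound addition in agonist mode. HTR2A-CHO cells were cultured 18 h, then dye-loaded 1 h at 37 C.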
In test [14] the target is Muscarinic acetylcholine receptor M1 (Homo sapiens) (UniProt P11229). The test is described as follows: Cholinergic receptor muscarinic 1 (CHRM1) small molecule antagonists, cell-based qHTS assay (AID 1963588). Also: nearly all actives have a fitted effect of over 40% in size. The procedure, abridged:
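Compounds were tested at 15 concentrations in three independent runs. Dye-loaded CHRM1-CHO cells were exposed 5 min at room temperature before stimulation by acetylcholine added at 50nM. Intracellular calcium was read kinetically on FDSS for 3 min.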

For test [15] the target is unchanged. Briefly: Cholinergic receptor muscarinic 1 (CHRM1) small molecule agonists, cell-based qHTS assay (AID 1963589). Also: nearly all actives have a fitted effect of over 35% in size. The procedure, abridged:
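qHTS, 15-point titration, 3 independent runs: compounds pin-transferred onto dye-loaded CHRM1-CHO cells (human M1), calcium fluorescence followed every second to detect agonism.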

The nature of test [16]: cAMP Responsive Elements (CRE) small molecule agonists, cell-based qHTS assay (AID 1963590). The procedure, abridged: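 Quantitative HTS for CRE agonists: HEK 293T CRE-bla cells, overnight plating, 3 h compound incubation at 37 C/5% CO2, then 2 h room-temperature LiveBLAzer B/G FRET substrate loading.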
The nature of test [17]: cAMP Responsive Elements (CRE) small molecule antagonists, cell-based qHTS assay (AID 1963591; active = well fitted inhibition curve with a large enough effect in the signal ratio in the repeat runs, not every such curve was filed as active; the % refers to the signal ratio). In outline:
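Fluorescence intensity from cleaved LiveBLAzer B/G substrate (2 h, room temperature) quantified CRE-bla activity in HEK 293T cells exposed 3 h to compound with 0.25 uM final NKH477.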

For test [18], the target named is Beta-2 adrenergic receptor (Homo sapiens) (UniProt P07550). The test is described as follows: Adrenergic beta2 receptor (ADRB2) small molecule antagonists, cell-based qHTS assay (AID 1963592). Also: series mostly up to about 92 µM; nearly all actives have a fitted effect of over 50% in size. In outline: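 Assay format: CHO-ADRB2 cells, 18-20hr seeding at 37C/5% CO2, then compound plus 1nM isoproterenol agonist mix for 0.5hr RT. Homogeneous time-resolved fluorescence cAMP detection after 1hr, expressed as 665/615 nm ratio.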

In test [19] the target is D(2) dopamine receptor (Homo sapiens) (UniProt P14416). Briefly: Dopamine D2 receptor (DRD2) small molecule agonists, cell-based qHTS assay (AID 1963594). Also: nearly all actives have a fitted effect of over 35% in size. In outline:
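cAMP accumulation in DRD2-HEK293 cells measured by HTRF after 1 h detection; compounds added 10 min before NKH477 (200nM […]) forskolin-analogue stimulation, 30 min at room temperature, with Ro20-1724 present at 0.1 mM final.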

For test [20] the target is unchanged. Briefly: Dopamine D2 receptor (DRD2) small molecule antagonists, cell-based qHTS assay (AID 1963595; active = well fitted inhibition curve with a large enough effect in the signal ratio in the repeat runs, with a control signal flat; the % refers to the signal ratio). The procedure, abridged: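 Cells were plated and grown for 24 h at 37 °C. Ro20-1724 (0.1 mM final) went in first, then compound for 10 min. NKH477 (200 nM) with quinpirole (12 nM) followed for 30 min at RT, then HTRF detection reagents for 1 h.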

Results filed as inconclusive are left out. Activity calls are given as the source filed them. Unless noted, calls follow the shape of the full dose curve.

Beta-2 adrenergic receptor (Homo sapiens), sequence (P07550 whole entry, looked up): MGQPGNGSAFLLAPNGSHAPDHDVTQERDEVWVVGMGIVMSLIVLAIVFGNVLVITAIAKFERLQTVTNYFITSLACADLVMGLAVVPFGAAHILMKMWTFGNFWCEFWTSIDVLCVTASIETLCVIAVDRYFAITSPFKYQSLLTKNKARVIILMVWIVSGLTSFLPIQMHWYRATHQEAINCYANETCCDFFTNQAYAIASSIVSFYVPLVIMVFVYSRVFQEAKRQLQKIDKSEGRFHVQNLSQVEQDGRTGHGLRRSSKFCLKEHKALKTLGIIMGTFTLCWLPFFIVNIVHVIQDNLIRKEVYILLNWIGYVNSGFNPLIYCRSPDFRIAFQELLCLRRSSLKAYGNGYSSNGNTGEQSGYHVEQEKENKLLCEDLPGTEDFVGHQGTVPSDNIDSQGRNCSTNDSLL
KiSS-1 receptor (Homo sapiens), sequence (Q969F8 whole entry, looked up): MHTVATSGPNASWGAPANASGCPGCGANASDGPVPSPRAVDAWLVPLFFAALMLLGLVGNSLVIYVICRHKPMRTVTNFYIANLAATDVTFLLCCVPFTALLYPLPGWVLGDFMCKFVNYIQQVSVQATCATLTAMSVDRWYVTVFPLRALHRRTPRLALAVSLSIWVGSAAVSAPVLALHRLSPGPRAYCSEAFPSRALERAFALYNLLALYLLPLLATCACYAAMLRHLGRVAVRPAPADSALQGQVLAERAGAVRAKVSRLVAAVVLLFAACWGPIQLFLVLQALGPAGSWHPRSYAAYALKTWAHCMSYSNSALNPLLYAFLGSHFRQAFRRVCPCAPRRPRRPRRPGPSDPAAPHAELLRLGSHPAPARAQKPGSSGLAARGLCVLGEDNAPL
Muscarinic acetylcholine receptor M1 (Homo sapiens), sequence (P11229 whole entry, looked up): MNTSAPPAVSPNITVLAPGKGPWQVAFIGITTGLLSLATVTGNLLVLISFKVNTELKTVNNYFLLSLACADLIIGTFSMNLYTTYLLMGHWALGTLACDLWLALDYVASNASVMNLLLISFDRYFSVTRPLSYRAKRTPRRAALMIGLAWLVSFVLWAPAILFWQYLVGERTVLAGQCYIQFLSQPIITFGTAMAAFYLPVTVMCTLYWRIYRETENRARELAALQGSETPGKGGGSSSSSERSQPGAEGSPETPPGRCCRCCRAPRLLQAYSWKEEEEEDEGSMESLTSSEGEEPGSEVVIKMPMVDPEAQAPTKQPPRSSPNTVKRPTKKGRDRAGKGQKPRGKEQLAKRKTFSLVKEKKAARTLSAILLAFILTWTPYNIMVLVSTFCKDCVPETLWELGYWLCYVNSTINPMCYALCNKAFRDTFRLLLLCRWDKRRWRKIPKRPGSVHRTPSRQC
D(2) dopamine receptor (Homo sapiens), sequence (P14416 whole entry, looked up): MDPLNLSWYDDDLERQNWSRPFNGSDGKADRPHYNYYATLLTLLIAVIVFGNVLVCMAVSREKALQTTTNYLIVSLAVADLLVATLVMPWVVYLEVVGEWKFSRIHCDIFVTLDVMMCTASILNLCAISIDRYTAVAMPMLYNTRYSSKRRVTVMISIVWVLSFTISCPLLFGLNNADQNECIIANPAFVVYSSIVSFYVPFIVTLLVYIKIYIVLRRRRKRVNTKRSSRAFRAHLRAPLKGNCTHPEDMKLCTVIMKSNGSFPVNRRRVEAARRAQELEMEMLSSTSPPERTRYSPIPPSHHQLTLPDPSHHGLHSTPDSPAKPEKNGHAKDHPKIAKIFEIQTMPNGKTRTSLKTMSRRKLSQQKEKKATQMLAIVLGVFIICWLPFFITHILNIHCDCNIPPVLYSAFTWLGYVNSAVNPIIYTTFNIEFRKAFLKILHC
5-hydroxytryptamine receptor 2A (Homo sapiens), sequence (P28223 whole entry, looked up): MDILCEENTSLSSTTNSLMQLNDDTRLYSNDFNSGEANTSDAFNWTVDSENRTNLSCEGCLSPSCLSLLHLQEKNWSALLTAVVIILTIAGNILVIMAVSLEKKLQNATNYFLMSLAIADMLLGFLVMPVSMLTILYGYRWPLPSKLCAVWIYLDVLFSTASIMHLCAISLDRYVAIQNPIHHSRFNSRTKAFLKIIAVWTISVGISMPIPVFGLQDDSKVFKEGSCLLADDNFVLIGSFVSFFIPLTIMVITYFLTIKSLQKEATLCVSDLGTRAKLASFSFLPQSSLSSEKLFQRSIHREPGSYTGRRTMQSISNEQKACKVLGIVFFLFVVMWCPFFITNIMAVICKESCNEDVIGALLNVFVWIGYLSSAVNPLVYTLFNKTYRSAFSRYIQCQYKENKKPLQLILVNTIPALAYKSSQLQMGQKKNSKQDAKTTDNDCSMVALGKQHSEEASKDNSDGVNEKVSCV
Gonadotropin-releasing hormone receptor (Homo sapiens), sequence (P30968 whole entry, looked up): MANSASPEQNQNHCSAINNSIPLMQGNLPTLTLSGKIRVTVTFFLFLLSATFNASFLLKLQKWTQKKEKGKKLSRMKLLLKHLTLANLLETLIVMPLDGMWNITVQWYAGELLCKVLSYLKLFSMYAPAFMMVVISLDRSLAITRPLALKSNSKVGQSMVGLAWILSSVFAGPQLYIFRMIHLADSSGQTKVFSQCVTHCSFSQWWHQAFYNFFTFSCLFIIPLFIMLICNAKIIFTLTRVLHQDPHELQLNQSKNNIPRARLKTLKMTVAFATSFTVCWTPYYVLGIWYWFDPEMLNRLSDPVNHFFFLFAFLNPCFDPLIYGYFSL

On to `CC(C)(c1ccccc1)c1cc(-n2nc3ccccc3n2)c(O)c(C(C)(C)c2ccccc2)c1`, for which the Potency entry in test [1], in test [2], in [3], in test [4], in test [5] and in test [6] was “inactive” throughout. Further, the Potency result in [7], in [8], in test [9], in test [10], in test [11] and in test [12] was “inactive” each time. Besides, the Potency result in [13], in test [14], in test [15], in test [16], in test [17] and in [18] was “inactive” throughout. Besides, the Potency result in test [19] and in test [20] was “inactive” each time.

For `COS(=O)(=O)c1ccc(C)cc1`, the Potency result in test [1], in [2], in test [3], in test [4], in test [5] and in test [6] was “inactive” each time. Moreover, the Potency entry in test [7], in [8], in [9], in [10], in test [11] and in test [12] was “inactive” each time. Besides, the Potency entry in [13], in test [14], in [15], in test [16], in test [17] and in [18] was “inactive” throughout. Also, the Potency result in test [19] and in test [20] was “inactive” in each case.

With `O=C(O)C(Cl)Br` (stereo not drawn), the Potency entry in test [1], in [2], in test [3], in test [4], in [5] and in test [6] was “inactive” each time. The Potency result in test [7], in test [8], in [9], in test [10], in test [11] and in test [12] was “inactive” throughout. For the same compound, the Potency entry in test [13], in test [14], in test [15], in test [16], in [17] and in [18] was “inactive” throughout. Further, the Potency result in test [19] and in test [20] was “inactive” in each case.

Consider `CC(C)(N)Cc1ccccc1Cl`, for which the Potency entry in [1], in [2], in [3], in [4], in test [5] and in [6] was “inactive” in each case. For the same compound, the Potency result in [7], in test [8], in test [9], in test [10], in [11] and in [12] was “inactive” throughout. The Potency entry in test [13], in test [14], in test [15], in test [16], in [17] and in test [18] was “inactive” in each case. Besides, the Potency result in [19] and in [20] was “inactive” throughout.

`Oc1ccc(Cl)c(Cl)c1`: the Potency result in test [1], in [2], in test [3], in [4], in test [5] and in test [6] was “inactive” in each case. Moreover, the Potency entry in test [7], in test [8], in [9], in test [10], in [11] and in test [12] was “inactive” in each case. Moreover, the Potency entry in [13], in test [14], in [15], in test [18] and in test [20] was “inactive” each time.

Turning to `C[C@]12CCC(=O)C(O)=C1CC[C@@H]1[C@@H]2CC[C@]2(C)C(=O)CC[C@@H]12`, the Potency entry in [1], in test [2], in test [3], in test [4], in [5] and in [6] was “inactive” each time. For the same compound, the Potency entry in test [7], in [8], in test [9], in test [10], in [11] and in [12] was “inactive” each time. In addition, the Potency entry in [13], in test [14], in test [15], in test [18], in test [19] and in [20] was “inactive” throughout.

On to `Nc1ccc(N=Nc2ccc(-c3ccc(N=Nc4c(S(=O)(=O)O)cc5cc(S(=O)(=O)O)c(N=Nc6ccccc6)c(O)c5c4N)cc3)cc2)c(N)c1`, for which the Potency entry in test [1], in test [2], in test [3], in test [4], in test [5] and in test [6] was “inactive” throughout. For the same compound, the Potency entry in test [7], in test [8], in test [9], in test [10], in [11] and in [12] was “inactive” each time. The Potency result in [14], in test [16] and in [17] was “inactive” in each case. The Potency in test [13] was 31.6 µM (active).

For `CN(C)NC(=O)CCC(=O)O`, the Potency result in test [1], in test [2], in [3], in test [4], in test [5] and in [6] was “inactive” in each case. Further, the Potency result in test [7], in [8], in [9], in test [10], in [11] and in [12] was “inactive” throughout. Besides, the Potency result in test [13], in test [14], in test [16], in [18], in test [19] and in [20] was “inactive” in each case.

For `N#CCCO`, the Potency entry in test [1], in [2], in test [3], in test [4], in [5] and in test [6] was “inactive” throughout. Moreover, the Potency entry in [7], in test [8], in [9], in test [10], in test [11] and in test [12] was “inactive” in each case. The Potency result in test [13], in test [14], in test [15], in test [17], in [18] and in test [19] was “inactive” each time. Also, the Potency entry in test [20] was “inactive”.

Values taken from PubChem BioAssay (Tox21).
